Our source for the growth values is PubChem BioAssay (NCI).

Compounds without any hit were thinned out: in the full panel of roughly 83,000, 20% have a hit.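 Step 1: grow cells in 96-well plates. Step 2: add test compound at a single concentration. Step 3: incubate 48 h. Step 4: record percent growth.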 Values without a mark were called inactive. Active and inactive are the calls of the source. Rule for the calls: active = growth percent below 10; inactive = the rest.

Test in all cases: NCI-60 one-dose screen, 48 h (100 = growth as untreated, 0 = no growth, -100 = all killed)
Conditions in all cases: 10 µM unless noted

For assay [1], the system named is NCI-H23 lung.
In assay [2] the test system is NCI-H226 lung.
Assay [3] concerns NCI-H322M lung.
The test system of assay [4] is HOP-62 NSCLC.
In assay [5] the test system is NCI-H460 lung.
In assay [6] the test system is HOP-92 NSCLC.
The subject of assay [7] is NCI-H522 lung.
Assay [8] relates to A549/ATCC NSCLC.
The test system of assay [9] is 786-0 renal.
Assay [10] relates to COLO 205 colon.
Assay [11] has as its system DU-145 prostate.
For assay [12], the system named is K-562 leukemia.
Assay [13] concerns MALME-3M melanoma.
Assay [14] has as its system MDA-MB-231 breast.
Assay [15] relates to RXF 393 renal.
Assay [16] deals with SF-268 CNS.
For assay [17], the system named is SF-295 CNS.
Assay [18] has as its system SF-539 CNS.
For assay [19], the system named is UACC-257 melanoma.
Assay [20] concerns M14 melanoma.

Turning to `N#CC1(O)CCCCC1`, the growth in [1] was 114%; in assay [2], 100%; in [3], 97.8%; in assay [4] it was 95.2%; in assay [5], 107%; in assay [6] it was 96.5%. The growth in assay [7] is 88.6%; in [8], 92.1%; in assay [9], 105%; in assay [10] it was 109%; in assay [11] it was 103%; in assay [12], 102%. The growth in [13] is 104%; in assay [14] it was 118%; in assay [15] it was 110%; in [16], 98.5%; in assay [17], 103%; in [18], 105%. Besides, the values for the growth in assay [19] and in [20] were 90.2% and 95.7%, respectively.

Take `Nc1ccc2c(c1)Cc1cc(N)c(N)cc1-2`: the growth in assay [1] is 86.2%; in [2], 95.4%; in [3], 92%; in [4], 95%; in assay [5] it was 95.9%; in assay [6] it was 101%. Moreover, the growth was 74.6% in assay [7]; 77.9% in assay [8]; 107% in [9]; 103% in assay [10]; 108% in assay [11]; 97.3% in [12]. The growth in assay [13] was 95.8%; in [14], 84%; in assay [15] it was 97.3%; in [16], 104%; in assay [17] it was 106%; in assay [18] it was 109%. For the same compound, the growth in assay [19] was 81%; in assay [20], 102%.

Consider `CC(=O)Nc1ccc(C(=O)c2ccc(S(=O)(=O)Nc3ccccc3)cc2)cc1`, for which the growth in assay [1] was 231%; in assay [2], 102%; in assay [3] it was 73.2%; in assay [4], 100%; in assay [5] it was 97.8%; in [6] it was 74.2%. The growth in assay [7] is 84.4%; in [8], 81.3%; in assay [9], 156%; in assay [10], 92.4%; in [11], 117%; in [12], 112%. In addition, the growth in [13] is 99.5%; in assay [14], 88.1%; in [15] it was 100%; in assay [16], 104%; in assay [17] it was 109%; in [18], 94.7%. For the same compound, the figures for the growth in assay [19] and in assay [20] were 69.6% and 91.8%, respectively.

On to `CC(C)C1CCC(C)C(O)C1` (stereo not given), for which the growth was 110% in [1]; 102% in [2]; 105% in [3]; 95.3% in assay [4]; 108% in [5]; 102% in [6]. For the same compound, the growth is 92.8% in assay [7]; 88.7% in assay [8]; 105% in assay [9]; 111% in assay [10]; 106% in assay [11]; 103% in assay [12]. Also, the growth in assay [13] is 109%; in assay [14], 93.9%; in assay [15] it was 108%; in [16] it was 100%; in assay [17], 100%; in [18], 100%. Also, the figures for the growth in assay [19] and in [20] were 85.6% and 101%, respectively.

With `COc1cc(OC)c2cc(C(=O)c3ccc(C#N)cc3)c(=O)oc2c1`, the growth in assay [1] is 96.9%; in [2] it was 92.2%; in assay [3], 92.3%; in [4], 88.6%; in assay [5] it was 107%; in assay [6] it was 107%. Further, the growth in [7] is 93.1%; in [8], 99%; in [9] it was 84%; in [10], 117%; in assay [11], 102%; in assay [12] it was 85.1%. In addition, the growth was 95.7% in assay [13]; 79.3% in [14]; 109% in assay [15]; 88.1% in [16]; 97.2% in [17]; 82.5% in assay [18]. Further, the growth was 102% in assay [19] and 105% in [20].

As to `C=CC(C)C(C)(C)O` (stereo not given), the growth in assay [1] is 108%; in assay [2], 98.8%; in assay [3], 98.3%; in [4], 102%; in assay [5] it was 102%; in [6], 105%. The growth is 94.4% in assay [7]; 94.6% in [8]; 89.4% in assay [9]; 110% in [10]; 105% in [11]; 94% in [12]. In addition, the growth in assay [13] was 107%; in assay [14], 103%; in [15] it was 105%; in assay [16] it was 95.3%; in [17], 102%; in [18] it was 105%. For the same compound, the growth in assay [19] is 109%; in assay [20], 102%.

For the compound `c1ccc2[nH]c(Cc3nc4ccccc4[nH]3)nc2c1`, the growth in assay [1] was 107%; in assay [2], 112%; in [3] it was 93.1%; in assay [4], 99.2%; in [5], 111%; in assay [6] it was 85%. Moreover, the growth in assay [7] is 103%; in assay [8], 103%; in assay [9], 117%; in [10] it was 105%; in assay [11], 109%; in assay [12], 126%. Moreover, the growth in assay [13] is 89%; in assay [14], 106%; in assay [15] it was 114%; in assay [16], 131%; in [17], 101%; in assay [18], 105%. The growth in assay [19] is 111%; in assay [20], 94.3%.

For the compound `Clc1ccc(-c2noc(/C=C\c3ccccc3)n2)cc1`, the growth in assay [1] is 101%; in assay [2], 93.1%; in assay [3], 87.1%; in assay [4], 106%; in [5] it was 109%; in assay [6] it was 99.3%. In addition, the growth in assay [7] was 87%; in assay [8], 87.9%; in assay [9], 99.4%; in [10], 105%; in assay [11], 108%; in assay [12], 94.6%. Besides, the growth in assay [13] is 95%; in assay [14], 109%; in [15], 104%; in [16] it was 106%; in assay [17] it was 89.9%; in assay [18] it was 101%. Besides, the growth in assay [19] is 104%; in assay [20], 101%.

Regarding `Cc1nc(O)cc(=O)[nH]1`, the growth was 108% in [1]; 111% in assay [2]; 99.3% in [3]; 112% in assay [4]; 104% in assay [5]; 76.3% in assay [6]. Also, the growth was 103% in [7]; 109% in assay [8]; 114% in assay [9]; 115% in assay [10]; 113% in assay [11]; 112% in assay [12]. Moreover, the growth in [13] is 106%; in assay [14] it was 124%; in assay [15], 111%; in assay [16], 105%; in assay [17], 118%; in [18], 114%. Besides, the growth in assay [19] is 92.1%; in [20], 105%.

Turning to `CC(=O)NC(CCc1ccc(Cl)c(Cl)c1)c1cccc(O)c(=O)c1` (stereo not given), the growth in assay [1] is 21.8%; in [2] it was -13.8% (active); in assay [3], 5% (active); in assay [4], 10.3%; in assay [5], 3.68% (active); in assay [6] it was 4.89% (active). The growth is 15.7% in assay [7]; 8.58% (active) in [8]; 10.2% in [9]; 16.7% in assay [10]; 16.6% in assay [11]; 11.2% in [12]. Further, the growth in assay [13] is -17.9% (active); in [14], 28.3%; in [15] it was 18.6%; in assay [16], 8.61% (active); in assay [17], -22.2% (active); in assay [18], 2.57% (active). The growth in assay [19] was -11% (active); in [20] it was -44.2% (active).

With `N#Cc1ccc(OC(=O)Nc2cc(Cl)cc(Cl)c2)cc1`, the growth in [1] is -10.3% [100 µM] (active); in assay [2], 1.99% [100 µM] (active); in [3], -3.43% [100 µM] (active); in assay [4], -13.7% [100 µM] (active); in assay [5], 0.999% [100 µM] (active); in assay [6] it was -35.9% [100 µM] (active). Also, the growth is -31.1% [100 µM] (active) in assay [7]; 4.72% [100 µM] (active) in assay [8]; 9.34% [100 µM] (active) in [9]; -85.9% [100 µM] (active) in assay [10]; 18.9% [100 µM] in [11]; 6.66% [100 µM] (active) in [12]. For the same compound, the growth was -32.5% [100 µM] (active) in [13]; -52.8% [100 µM] (active) in assay [14]; 10.3% [100 µM] in assay [15]; 12.5% [100 µM] in assay [16]; -23.1% [100 µM] (active) in [17]; -4.48% [100 µM] (active) in assay [18]. For the same compound, the results for the growth in [19] and in assay [20] were -20.1% [100 µM] (active) and -25.3% [100 µM] (active), respectively.

Regarding `COc1ccc(C(=O)/C(=N/Nc2ccccc2)c2ccc(OC)cc2)cc1`, the growth in [1] is 89%; in [2], 94.2%; in [3], 103%; in assay [4], 102%; in assay [5] it was 94.1%; in assay [6], 82.1%. The growth in assay [7] was 79.3%; in [8], 85.4%; in assay [9], 94.2%; in [10] it was 99.9%; in assay [11], 115%; in assay [12], 92.8%. Further, the growth was 109% in assay [13]; 82.7% in assay [14]; 92.4% in assay [15]; 101% in [16]; 101% in assay [17]; 95.9% in assay [18]. For the same compound, the growth in [19] was 111%; in [20], 102%.
